Results as given in PubChem BioAssay (NCI).
About 83,000 compounds went through this panel and 20% of them were active in at least one assay; those are over-represented in the sample as a whole.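 For each line, cells grew in 96-well plates with the test compound present at a single concentration for 48 hours.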 Unmarked numbers belong to inactive results. Active and inactive are the calls of the source. How the source made its calls: active means growth percent below 10; inactive means the rest.

How the values were obtained:
Assay in all cases: NCI-60 one-dose screen, 48 h (100 = growth as untreated, 0 = no growth, -100 = all killed)
Details in all cases: 10 µM unless noted
T-47D breast = system: T-47D breast
BT-549 breast = system: BT-549 breast
MDA-MB-435 melanoma = system: MDA-MB-435 melanoma
SW-620 colon = system: SW-620 colon
MCF7 breast = system: MCF7 breast
HCT-116 colon = system: HCT-116 colon
HCC-2998 colon = system: HCC-2998 colon
KM12 colon = system: KM12 colon

Compound	growth (T-47D breast)	growth (BT-549 breast)	growth (MDA-MB-435 melanoma)	growth (SW-620 colon)	growth (MCF7 breast)	growth (HCT-116 colon)	growth (HCC-2998 colon)	growth (KM12 colon)
COc1cc(-c2nc(-c3ccccc3)c(-c3ccccc3)[nH]2)cc(OC)c1O	6.06% (active)	11.5%	-23.2% (active)	-37.2% (active)	-85.8% (active)	-2.7% (active)	-55.2% (active)	-52.9% (active)
O=C(N/N=C/c1ccccc1SSc1ccccc1/C=N/NC(=O)c1ccccc1)c1ccccc1	43.6%	30.1%	46.1%	41.6%	10.1%	24.6%	55.6%	36.4%
C#CCn1c(C)cc(C)c(C#N)c1=O	101%	98%	106%	104%	91.5%	103%	105%	101%
Cn1c2c(c3ccc(Cl)cc31)-n1cccc1C2=O	95.2%	92.6%	112%	93.7%	74.2%	76.9%	101%	100%
COc1ccc(OC)c(-c2c(C#N)c(-c3ccco3)nc3c2c(-c2ccccc2)nn3-c2ccccc2)c1	84%	108%	106%	95.8%	94.7%		105%	106%
Nc1c(C(=O)Nc2c(Cl)cccc2Cl)sc2nc3c(cc12)CCCC3	69%	90.1%	5.24% (active)	51%	43.7%	47.8%	92.5%	68.6%
CCN1CCN(C(=O)[C@]23CC[C@@H](C)[C@H](C)[C@H]2C2=CC[C@@H]4[C@@]5(C)C/C(=C/c6cccc(OC)c6OC)C(=O)C(C)(C)[C@@H]5CC[C@@]4(C)[C@]2(C)CC3)CC1	18.2%	55%	43.4%	33.3%	12.2%	17.9%	44.6%	32.7%
COc1ccc(C(=O)c2cc(OC)c(OC)c(OC)c2)cc1/C=C/C(=O)c1cc(OC)c(OC)c(OC)c1	89.7%	86.8%	65.2%	92.9%	75.2%	67.8%	100%	86.6%
Cn1cc(-c2nc(-c3c[nH]c4ncccc34)cs2)c2cc(Cl)ccc21	38.9%	70.6%	51.9%	73.3%	17%	32.2%	80.6%	9.88% (active)
CC1=CC(=O)N(c2cccc3c(N4C(=O)C=C(C)C4=O)cccc23)C1=O	30.1%	99.7%	80.6%	14.3%	57.7%	17.8%	105%	106%
Cc1cc(N(CCCNc2ccnc3cc(Cl)ccc23)Cc2ccco2)nc(N2CCN(C)CC2)n1	23.6%	50.2%	-5.06% (active)	33.6%	29%	28.3%	86.9%	63.3%
C#CCN=C[C@]12CC[C@@H](C(=C)C)[C@@H]1[C@H]1CC[C@@H]3[C@@]4(C)CCC(=O)C(C)(C)[C@@H]4CC[C@@]3(C)[C@]1(C)CC2	37%	48.3%	72.4%	65.3%	42.5%	26.8%	78.1%	61%
COc1ccc(/C=C(\C#N)c2cc3ccccc3n2S(C)(=O)=O)cc1	96.2%	86%	6.05% (active)	70.1%	66.8%	82.9%	94%	69%
COc1cccc(-c2nn(-c3ccccc3)cc2-c2ccnc(NCCCNS(=O)(=O)c3ccc(Br)cc3)c2)c1	18.5%	73%	54.3%	69.7%	29.6%	40.8%	46%	44.1%
CCOC(=O)C/C(=C\c1ccccc1)C(C)=O	68.1%	98.4%	109%	103%	101%	88.7%	107%	101%
O=C(NC(Cc1cn(Cc2ccccc2)cn1)C(=O)O)OCC1c2ccccc2-c2ccccc21 (stereo not given)	112%	97.2%	113%	104%	104%	90.8%	113%	101%
O=C(N/N=C\c1ccccc1O)C1CC1	86.8%	112%	112%		102%	107%	103%	100%
Cn1cc(-c2nc(-c3c[nH]c4ncccc34)cs2)c2ccccc21	29.1%	82.9%	36.5%	95.8%	10.5%		32.6%	12.9%
CCCCC[C@H]1C/C=C2/C(=O)C(Cl)=C[C@@H]2C/C=C\CCCC(=O)O[C@@H](CCCCC)C/C=C2/C(=O)C(Cl)=C[C@@H]2C/C=C\CCCC(=O)O1	-20.3% (active)	-52.7% (active)	-16.1% (active)	-41.6% (active)	-42.1% (active)		-88.6% (active)	-73% (active)
COc1cccc(-c2nn(-c3ccccc3)cc2-c2ccnc(NCCNS(=O)(=O)c3ccccc3)c2)c1	4.18% (active)	36.5%	10.7%		14.9%	29.4%	26.8%	21.7%
N#CC1C(=N)Cc2ccccc2-c2ccccc21 (stereo not given)	60.9%	41.5%	-23.8% (active)	19.2%	31.4%		86.8%	18%
COCCNC1=C(Cl)C(=O)c2ccccc2C1=O	98.8%	98.2%	24.5%		81.3%	86.8%	95%	83.3%
Cn1c(=O)c2c(nc(N3CCCC3)n2C)n(C)c1=O	90.5%	97%	107%		99.1%	93.3%	108%	101%
COc1ccc(NC(=S)N/N=C/c2ccccc2SSCCC(=O)OC[C@H]2O[C@H](O)[C@H](O)[C@@H](O)[C@@H]2O)cc1	66%	68.9%	52.8%	93.5%	44.7%		94.2%	63.3%
O=C1C(=O)N(CCCCn2cc(-c3ccccc3)nn2)c2ccccc21	93.4%	96.7%	108%		94.9%	101%	117%	104%
O=C1NC(=Nc2ccc(S(=O)(=O)Nc3nccs3)cc2)S/C1=C\c1coc2ccccc2c1=O	97.1%	106%	124%	99.7%	88%		99.1%	113%
COc1ccc(OCC(CO)N2CCN(c3ccccc3)CC2)cc1 (stereo not given)	101%	97.5%	108%	110%	83.4%		99.7%	105%
Cc1ccc(-c2ccc(/C=C(\C#N)c3nc(-c4ccco4)cs3)o2)cc1	-22.8% (active)	103%	98.6%	99.8%	14.5%		54.8%	61.2%
COc1ccc2c(c1)c(-c1nc(-c3c[nH]c4ncccc34)cs1)cn2CCN	25.7%	88.2%	68.9%	55.3%	36.5%		94.9%	24.4%
O=C1/C(=C\c2ccc(Br)o2)SC(=S)N1CCc1ccc(O)cc1	57.7%	76.4%	71.3%	102%	33.4%		119%	19.5%
